Screens: PubChem BioAssay, several laboratories
This excerpt belongs to a sample that is enriched for hits.
GIRK2 activator = Activators of human GIRK2-containing channels; activation (% efficacy), % for hits at 37.5 µM; P48051; 34,000 tested, under 10 active; HEK293 GIRK2/NPY4 cells, thallium flux fluorescence; AID 1259324;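 active = primary screen hit, no activity in plain HEK293 cells, and in GIRK2-only cells above 5% efficacy rising with concentration; inactive = the rest, including fluorescent compounds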;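 note: efficacy is normalized control-subtracted fluorescence 15 s after thallium addition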
GluA2 TARP mod = modulators of AMPA receptor GluA2-stargazin complexes. O88602+P19491. HEK293 GluA2+stargazin, membrane potential dye (FDSS), glutamate EC50; hits were called plate by plate, in both directions. calls only at 30 µM. 40,000 tested, 3.5% active. AID 1259245;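 active = any of four per-well response measures lying three or more SD from its plate-wide compound average, in either direction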
Starred values were filed as active, the others as inactive; i = inactive; . = no result given; + = active, no number.

SMILES	GIRK2 activator	GluA2 TARP mod
C=CCN1CC(c2nc3ccccc3n2Cc2ccc(Cl)cc2)CC1=O (stereo not given)	.	+
Cc1nc2ccccn2c1C(=O)NCC1CCN(S(=O)(=O)C2CC2)CC1	i	i
O=C(c1cc2ccccc2oc1=O)N1CCC(Cn2cnc3ccccc32)CC1	i	i
COC(=O)c1ccc2c(=O)n(CCCC(=O)N3CCC(Cc4ccccc4)CC3)c(=S)[nH]c2c1	i	i
CC(O)CNC(=O)C(=O)Nc1ccc([N+](=O)[O-])cc1 (stereo not given)	.	+
CCc1ccccc1NC(=O)Cc1csc(SCC(=O)c2ccc3c(c2)OCO3)n1	i	.
Cn1c(=O)c(C(=O)N2CCc3ccccc3C2)cc2cccnc21	i	i
Cn1nccc1-c1nnc(NC(=O)c2ccc(Br)o2)o1	i	+
COc1ccc(C(=O)CSc2ccnc3c2c(=O)n(C)c(=O)n3C)cc1	i	i
O=C(Nc1nc2ccccc2s1)c1ccc(S(=O)(=O)Nc2ccc3c(c2)OCO3)o1	i	i
COc1ccc(N2CCN(CCCn3c(C)c(C)n4c5c(=O)[nH]c(=O)n(C)c5nc34)CC2)cc1	.	+
O=C(CCCS(=O)(=O)c1ccccc1)Nc1nc(-c2ccc(Cl)s2)cs1	i	i
Cc1cc(NC(=O)C(=O)NCC(c2cccc3ccccc23)N(C)C)no1 (stereo not given)	i	.
CCCNC(=O)CCCCn1c(=O)c2ccccc2n(CC(=O)Nc2ccc(OC)c(OC)c2)c1=O	.	i
COc1ccc(C(=O)NCCOc2cc(C)cc(C)c2)c(OC)c1	i	+
Cc1cc(NC(=O)c2cccc([N+](=O)[O-])c2)n(-c2nc(-c3ccccc3)cs2)n1	i	.
CC12CCC(C(=O)Nc3ccccc3N3CCOCC3)(CC1=O)C2(C)C (stereo not given)	i	i
Cc1cc2c(=O)n(Cc3ccco3)c(SCC(N)=O)nc2s1	.	i
CCCCCNC(=O)CCCOc1ccc(C)cc1C	i	+
CCOC(=O)c1ccc(Nc2cc(C)nc(-n3cc([N+](=O)[O-])cn3)n2)cc1	i	i
O=C(NCC(O)c1ccc(C(F)(F)F)cc1)Nc1cccs1 (stereo not given)	.	+
CCOc1ccc(-n2nnc(C(=O)NCc3ccco3)c2N)cc1	i	i
O=S(=O)(c1ccccc1F)N1CCN(c2ccc3nnc(-c4ccco4)n3n2)CC1	i	+
Cc1cc(Nc2ccccc2)nc(N2CCN(C(=O)c3ccc4c(c3)OCO4)CC2)n1	.	i
O=c1ccc(-c2ccco2)nn1CCCNS(=O)(=O)c1ccc2c(c1)CCCC2	i	+
SMILES	GIRK2 activator	GluA2 TARP mod
COc1cc(C(=O)Nc2cccc(N3CCCCC3=O)c2)c([N+](=O)[O-])cc1OC	i	i
O=C(Nc1ccccc1Cl)c1ccc(=O)n(Cc2ccccc2F)c1	i	i
Cc1nc2ccccc2c(=O)n1-c1ccc(NC(=O)COc2ccccc2)cc1	.	i
Cn1c(=O)c2cc(C(=O)NCCN3CCOCC3)sc2n(C)c1=O	i	+
O=C(NCC1CCN(C(=O)COc2ccccc2)CC1)Nc1ccccc1F	i	i
CCOc1cccc2cc(S(=O)(=O)c3ccc(Br)cc3)c(=O)oc12	i	i
CSc1ccccc1NC(=O)C(=O)NCC1CCN(C)CC1	i	i
COc1ccc(C(=O)Nc2sc3c(c2-c2nc4ccccc4s2)CCN(C(C)C)C3)cc1OC	.	+
O=C(NNC(=O)c1ccc(=O)n(Cc2ccccc2)c1)c1ccc(Cl)cc1	i	i
COc1cccc(-c2nnc3ccc(OCCNC(=O)NC4CCCCC4)nn23)c1	i	+
COc1cccc(/C=C2/SC(=S)N(c3ccc4c(c3)OCO4)C2=O)c1OC	.	+
CC(C(=O)Nc1cc(Cl)ccc1O)N1C(=O)c2ccccc2S1(=O)=O (stereo not given)	i	+
Cc1c(C)n2c3c(=O)n(Cc4ccc(F)cc4)c(=O)n(C)c3nc2n1CCCN(C)C	i	+
O=C(Nc1ccc(C(F)(F)F)cc1)c1ccc(S(=O)(=O)NCCc2ccccc2)o1	i	i
Cc1nn(-c2nc(C)c(C)c(=O)[nH]2)c(C)c1CCC(=O)N1CCC(C(N)=O)CC1	i	i
COc1ccc(CNC(=O)N2CCCN(CCn3cccn3)CC2)cc1	i	i
CN(C)c1ccc(-c2oc3ccccc3c(=O)c2O)cc1	.	+
O=C(Nc1ccc2c(c1)OCO2)c1ccc(S(=O)(=O)Nc2cccnc2)o1	i	i
Cc1cccc(Cn2c(C3CC(=O)N(Cc4ccc(F)cc4)C3)nc3ccccc32)c1 (stereo not given)	.	i
Cc1cc(C)cc(OCC(O)CN2CCN(Cc3ccc4c(c3)OCO4)CC2)c1 (stereo not given)	.	i
CC(=O)OCCN1C(=O)c2cccc3c(N4CCCCC4)ccc(c23)C1=O	.	+
COc1ccc(-n2nnc3c(N4CCN(C(=O)c5ccccc5Cl)CC4)ncnc32)cc1	.	i
Cc1ccc(CN2C(=O)CC(N3CCOCC3)C2=O)cc1 (stereo not given)	i	i
O=C(Nc1c2c(nn1-c1ccc(F)cc1)CSC2)C(=O)N1CCCC1	.	+
Cn1c(=O)n(CC(N)=O)c(=O)c2c1nc1n2CCCN1c1cccc(Cl)c1	.	i
SMILES	GIRK2 activator	GluA2 TARP mod
CCn1c(SCc2ccccc2Cl)nnc1-c1cn(C)nc1OC	i	i
COc1cccc(-c2cc(CC(=O)N3c4ccc(F)cc4CCC3C)no2)c1 (stereo not given)	i	i
CCOC(=O)c1c(C)[nH]c(NC(=O)Nc2c(CC)cccc2CC)c1C	i	i
CCOc1ccccc1C(=O)NCCC(O)c1ccccc1 (stereo not given)	i	i
Cc1cc(-c2nnc(NC(=O)c3ccc(Cl)s3)o2)nn1C	i	i
CC(C)(C)c1ccc(/C=C2\Oc3cc(OCC#N)ccc3C2=O)cc1	.	i
Cc1c(NC(C)c2cc(Cl)ccc2O)c(=O)n(-c2ccccc2)n1C (stereo not given)	.	+
COc1ccc(C(CNC(=O)C(=O)Nc2ccccc2[N+](=O)[O-])N2CCOCC2)cc1 (stereo not given)	i	.
CCOc1cccc2cc(C(=O)NCc3ccncc3)c(=O)oc12	i	+
CCNc1cc(C)nc(N2CCN(C(=O)COc3ccccc3)CC2)n1	i	i
CC(=O)c1ccc(S(=O)(=O)N(Cc2ccsc2)Cc2ccccn2)cc1	i	.
CC1CCCCN1c1nc2c(S(=O)(=O)c3ccccc3)nnn2c2ccc(Cl)cc12 (stereo not given)	i	+
O=C(/C=C/c1cccs1)NCC1CCN(C(=O)c2cc3ccccc3o2)CC1	i	+
C=CCNCc1ccc(OC)c(OC)c1	.	i
Cc1ccc([N+](=O)[O-])cc1NC(=O)c1ccc(=O)n(Cc2cccc(C(F)(F)F)c2)c1	i	i
CC(=O)N1CCc2c(sc(NC(=O)/C=C/c3ccccc3)c2-c2nc3ccccc3s2)C1	.	i
c1ccc2c(N3CCOCC3)nnc(N3CCOCC3)c2c1	i	i
Cc1ccsc1C(O)CNC(=O)Cc1ccccc1Cl (stereo not given)	i	i
COc1ccc(S(=O)(=O)NCc2ccccc2)cc1N(C)S(=O)(=O)c1ccc(Cl)cc1	.	+
